According to PubChem BioAssay (NCATS):
Inconclusive results are not listed. Active and inactive are the calls of the source. Unless noted, calls come from the whole dose curve; as a rule, active = well fitted curve in the direction sought with a large enough effect; inconclusive = small, poorly fitted or top-dose-only effect, or another doubt; inactive = no such curve, though single readings can be large; an effect the other way counts as inactive or inconclusive.

What was measured:
[1] = biological target: DNA repair nuclease/redox regulator APEX1 (Homo sapiens) (UniProt P27695); experiment: qHTS Validation Assay for Inhibitors of the Human Apurinic/apyrimidinic Endonuclease 1 (APE1) (AID 1705;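 note: TAMRA fluorescence gain over two minutes as APE1 cuts a quenched THF abasic duplex; % is set by controls: 0 for no effect and ±100 for the full control effect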)
DNA repair nuclease/redox regulator APEX1 (Homo sapiens), sequence (P27695 whole entry, looked up): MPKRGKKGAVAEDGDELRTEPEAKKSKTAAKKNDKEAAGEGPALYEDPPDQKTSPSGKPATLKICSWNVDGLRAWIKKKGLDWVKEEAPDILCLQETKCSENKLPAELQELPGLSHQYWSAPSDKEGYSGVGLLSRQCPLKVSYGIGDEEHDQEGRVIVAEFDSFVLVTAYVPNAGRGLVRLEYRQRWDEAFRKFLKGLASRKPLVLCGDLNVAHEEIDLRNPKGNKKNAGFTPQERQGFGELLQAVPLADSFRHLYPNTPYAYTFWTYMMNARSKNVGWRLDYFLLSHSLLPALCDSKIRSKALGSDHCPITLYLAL
Outline: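 Substrate: 50 nM final fluorophore/quencher THF-abasic duplex. Enzyme preincubated with compounds 15 min, RT. Progress derived from fluorescence difference, third minus first kinetic read.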

[2] = Counterscreen for APE1 Inhibitors: Fluorescent Dye Displacement Validation Assay (AID 1707);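 note: plate controls were ThO with dsDNA and no compound for no effect and ThO without dsDNA for full effect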
Outline: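 Thiazole Orange (250 nM) bound to 50 nM TAMRA-labelled dsDNA with tetrahydrofuran abasic site; displacement by DNA-binding compounds lowers fluorescence. Buffer 50 mM Tris-HCl pH 7.5, 50 mM NaCl, 2 mM MgCl2, 0.01% Tween-20; endpoint read at 480/540 nm.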

[3] = qHTS for differential inhibitors of proliferation of Plasmodium falciparum line 7G8 (AID 1815);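 note: parasite growth measured after three days of incubation; plate controls were vehicle wells for no effect and reference inhibitor wells for full effect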
[4] = qHTS for differential inhibitors of proliferation of Plasmodium falciparum line GB4 (AID 1816); settings: Potency: Plasmodium falciparum GB4 proliferation inhibition;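 note: parasite growth measured after 72 h incubation; 0% = vehicle DMSO and -100% = reference inhibitor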
[5] = qHTS for differential inhibitors of proliferation of Plasmodium falciparum line 3D7 (AID 1876);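 note: parasite growth measured after three days of culture; 0% = vehicle wells and -100% = reference inhibitor wells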
[6] = qHTS for differential inhibitors of proliferation of Plasmodium falciparum line D10 (AID 1877);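 note: parasites grown with compound for 72 h before DNA staining; plate controls were vehicle wells for no effect and reference inhibitor wells for full effect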
[7] = qHTS for differential inhibitors of proliferation of Plasmodium falciparum line Dd2 (AID 1882); settings: Potency: Plasmodium falciparum Dd2 proliferation inhibition;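 note: compound exposure of 72 h on infected erythrocytes; plate controls were DMSO vehicle for no effect and 0.29 µM artemisinin for full effect; nearly all actives have a fitted effect of over 65% in size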
Outline: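 SYBR Green I DNA fluorescence read-out, ex 485/em 535 nm. Signals were normalized to 0.29 uM artemisinin and DMSO wells, then corrected using vehicle-only plates flanking each stack. Parasite growth ran 72 h in erythrocytes before lysis.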

[8] = qHTS for differential inhibitors of proliferation of Plasmodium falciparum line W2 (AID 1883); settings: Potency: Plasmodium falciparum W2 proliferation inhibition;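 note: parasites grown with compound for 72 h before lysis and staining; 0% = vehicle wells and -100% = control inhibitor wells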
[9] = qHTS for differential inhibitors of proliferation of Plasmodium falciparum line HB3 (AID 1886); settings: Potency: Plasmodium falciparum HB3 proliferation inhibition;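 note: parasites grown with compound for 72 h before SYBR Green readout; plate controls were vehicle for no effect and reference inhibitor for full effect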
[10] = biological target: Ferritin light chain (Equus caballus) (UniProt P02791); experiment: qHTS Validation Assay for Identification of Novel General Anesthetics (AID 2323); note: % is set by controls: 0 for no effect and ±100 for the full control effect
Ferritin light chain (Equus caballus), sequence (P02791 2-175 limits assumed): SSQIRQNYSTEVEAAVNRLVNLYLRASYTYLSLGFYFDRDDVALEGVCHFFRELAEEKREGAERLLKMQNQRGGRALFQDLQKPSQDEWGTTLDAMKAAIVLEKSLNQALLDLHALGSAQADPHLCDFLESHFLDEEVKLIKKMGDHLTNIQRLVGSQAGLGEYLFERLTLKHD
Outline: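 Normalized fluorescence response, scaled between free 1-AMA and 1-AMA/apoferritin complex, fitted to a four-parameter Hill equation for concentration-effect values. Binding mix: 10 uM horse-spleen apoferritin, 50% saturated 1-AMA in PBS; read 380/535 nm after 10 min.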

[11] = Validation screen for inhibitors of Lassa infection (AID 463096; calls by dose curve; note: % is set by controls: 0 for no effect and ±100 for the full control effect)
[12] = Validation screen for small molecules that induce DNA re-replication in MCF 10A normal breast cells (AID 463097); note: 0% is about no effect; nearly all actives have a fitted effect of over 60% in size
Outline: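 Following 48 hr compound incubation (37 C, 5% CO2), MCF 10A cells receive Hoechst for 40 min at 37 C. Nuclei are then scanned (excitation 405 nm, emission 500-530 nm) for total fluorescence intensity.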

[13] = Quantitative high throughput screen for delayed death inhibitors of the malarial parasite plastid, 96 hour incubation (AID 488745); note: % is set by controls: 0 for no effect and ±100 for the full control effect; nearly all actives have a fitted effect of over 70% in size
Outline: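 P. falciparum carrying an integrated firefly luciferase reporter, grown in erythrocytes (2% hematocrit, 0.1% parasitemia final) in RPMI 1640/0.5% Albumax, was exposed to compound for 96 h (two generations) at 37 C, 5% CO2. Luminescence decrease indicated growth inhibition.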

[14] = Quantitative high throughput screen for delayed death inhibitors of the malarial parasite plastid, 48 hour incubation (AID 488752); note: % is set by controls: 0 for no effect and ±100 for the full control effect; nearly all actives have a fitted effect of over 65% in size
Outline: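 Erythrocytes infected with P. falciparum carrying an integrated firefly luciferase reporter (2% hematocrit, 0.1% parasitemia final) were exposed to compounds in RPMI 1640/0.5% Albumax for 48 h at 37 C, 5% CO2. Growth inhibition was scored as reduced luminescence.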

[15] = biological target: Transient receptor potential cation channel subfamily V member 1 (Homo sapiens) (UniProt Q8NER1); experiment: HTS Assay for Compounds that Act as Enhancers of the Vanilloid Receptor 1 (AID 488979); note: 0% is about no effect
Transient receptor potential cation channel subfamily V member 1 (Homo sapiens), sequence (Q8NER1 whole entry, looked up): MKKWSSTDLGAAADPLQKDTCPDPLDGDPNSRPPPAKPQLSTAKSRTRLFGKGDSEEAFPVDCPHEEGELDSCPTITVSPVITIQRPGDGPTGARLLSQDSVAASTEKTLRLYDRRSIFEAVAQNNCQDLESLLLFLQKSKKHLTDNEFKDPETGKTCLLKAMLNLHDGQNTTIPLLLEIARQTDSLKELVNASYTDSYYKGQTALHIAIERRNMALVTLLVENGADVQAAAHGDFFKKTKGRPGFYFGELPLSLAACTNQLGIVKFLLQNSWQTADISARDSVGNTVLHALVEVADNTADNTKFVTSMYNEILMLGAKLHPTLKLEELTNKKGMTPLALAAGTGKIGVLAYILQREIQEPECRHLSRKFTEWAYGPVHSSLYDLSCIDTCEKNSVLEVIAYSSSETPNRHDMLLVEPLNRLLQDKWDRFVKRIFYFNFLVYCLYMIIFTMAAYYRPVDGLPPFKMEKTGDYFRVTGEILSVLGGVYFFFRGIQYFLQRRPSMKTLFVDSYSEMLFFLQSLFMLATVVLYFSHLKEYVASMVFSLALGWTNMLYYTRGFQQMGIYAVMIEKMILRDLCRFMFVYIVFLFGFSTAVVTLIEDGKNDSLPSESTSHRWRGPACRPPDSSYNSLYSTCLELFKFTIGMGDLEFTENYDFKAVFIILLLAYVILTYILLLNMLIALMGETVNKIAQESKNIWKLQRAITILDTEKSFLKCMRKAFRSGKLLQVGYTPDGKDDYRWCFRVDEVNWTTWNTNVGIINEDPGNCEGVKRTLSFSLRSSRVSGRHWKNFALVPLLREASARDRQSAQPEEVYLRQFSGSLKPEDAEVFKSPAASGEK
Outline: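 Calcium influx kinetics via Fluo-8 (480/520 nm) in TRPV1-expressing cells, 2000/well cultured overnight at 35.5C. Compound-alone read 3 min (agonist phase), followed by EC20 capsaicin challenge for 2 min (enhancer phase).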

[16] = biological target: ATP-dependent 6-phosphofructokinase (Trypanosoma brucei brucei) (UniProt O15648); experiment: qHTS Assay to Find Inhibitors of T. brucei phosphofructokinase: hit validation (AID 492961);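 note: luminescence reports ADP formed as PFK phosphorylates fructose-6-phosphate with ATP; % is set by controls: 0 for no effect and ±100 for the full control effect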
ATP-dependent 6-phosphofructokinase (Trypanosoma brucei brucei), sequence (O15648 whole entry, looked up): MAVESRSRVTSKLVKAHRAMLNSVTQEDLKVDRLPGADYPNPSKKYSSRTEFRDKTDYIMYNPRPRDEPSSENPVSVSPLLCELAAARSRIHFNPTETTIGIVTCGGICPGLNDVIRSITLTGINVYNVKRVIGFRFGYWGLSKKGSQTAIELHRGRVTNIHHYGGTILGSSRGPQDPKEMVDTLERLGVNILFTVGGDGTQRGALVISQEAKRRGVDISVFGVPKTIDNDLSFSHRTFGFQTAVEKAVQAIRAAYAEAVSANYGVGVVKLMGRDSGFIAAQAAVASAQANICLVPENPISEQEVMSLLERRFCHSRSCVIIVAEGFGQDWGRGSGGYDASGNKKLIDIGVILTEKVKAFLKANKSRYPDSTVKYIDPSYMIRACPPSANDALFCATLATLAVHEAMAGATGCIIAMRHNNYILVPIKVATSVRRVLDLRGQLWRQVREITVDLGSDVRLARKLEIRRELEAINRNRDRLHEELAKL
Outline: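 Measures ADP output of PFK (1.25 nM) at 0.1 mM ATP, 0.5 mM F6P, pH 8.0 TEA buffer with 5 mM MgCl2. No-enzyme wells define full inhibition; uninhibited enzyme wells define zero.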

[17] = biological target: Thyrotropin-releasing hormone receptor (Homo sapiens) (UniProt P34981); experiment: qHTS for Small Molecule Agonists and Allosteric Enhancers of Human TRH Receptor: Validation Screen for Agonists (AID 493127;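 active = calcium activation more than 3 SD above the typical response in the agonist read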;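 note: intracellular calcium rise by fluo-8 fluorescence before TRH EC20 addition; 0% is about no effect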); settings: TRH receptor agonist cell assay; at 2 µM; stronger effect = higher value
Thyrotropin-releasing hormone receptor (Homo sapiens), sequence (P34981 whole entry, looked up): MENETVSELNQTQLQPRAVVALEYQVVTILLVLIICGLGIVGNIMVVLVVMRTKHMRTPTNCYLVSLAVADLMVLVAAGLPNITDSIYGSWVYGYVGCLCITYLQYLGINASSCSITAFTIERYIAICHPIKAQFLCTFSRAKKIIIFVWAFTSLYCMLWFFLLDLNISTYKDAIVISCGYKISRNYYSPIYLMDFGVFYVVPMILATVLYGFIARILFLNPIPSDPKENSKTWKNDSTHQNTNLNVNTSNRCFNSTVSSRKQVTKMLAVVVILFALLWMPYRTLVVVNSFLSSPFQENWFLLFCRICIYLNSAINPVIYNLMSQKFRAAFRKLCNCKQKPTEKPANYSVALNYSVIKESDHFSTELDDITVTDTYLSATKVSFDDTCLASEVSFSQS
Outline: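 TRHR-expressing cells were plated overnight in serum-containing medium, then loaded with fluo-8 calcium dye at room temperature for 30 min–1.5 h. After a 10 s baseline, compound was pin-transferred and calcium fluorescence (ex 480/em 530) read kinetically for agonist response.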

[18] = biological target: Galactokinase (Homo sapiens) (UniProt P51570); experiment: qHTS Validation Assay for Inhibitors of Human Galactokinase (GALK) (AID 493189); note: 0% is about no effect
Galactokinase (Homo sapiens), sequence (P51570 whole entry, looked up): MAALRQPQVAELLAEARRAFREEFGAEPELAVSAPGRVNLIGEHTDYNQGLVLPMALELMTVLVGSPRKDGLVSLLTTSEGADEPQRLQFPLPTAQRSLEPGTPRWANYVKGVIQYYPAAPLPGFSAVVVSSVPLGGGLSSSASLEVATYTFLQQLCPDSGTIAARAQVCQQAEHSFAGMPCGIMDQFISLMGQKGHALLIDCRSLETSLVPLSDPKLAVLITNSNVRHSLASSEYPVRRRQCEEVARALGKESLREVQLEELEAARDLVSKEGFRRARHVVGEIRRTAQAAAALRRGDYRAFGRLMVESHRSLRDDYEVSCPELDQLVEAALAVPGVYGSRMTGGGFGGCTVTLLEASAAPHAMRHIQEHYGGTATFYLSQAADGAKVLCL
Outline: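 Enzyme activity is inferred from ATP consumption: human GALK phosphorylates galactose (100 uM) using 35 uM ATP for 1 h at room temperature, and luciferase-based Kinase-Glo Plus reports unconsumed ATP.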

[19] = biological target: Ubiquitin carboxyl-terminal hydrolase 1 (Homo sapiens) (UniProt O94782); experiment: Inhibitors of USP1/UAF1: Pilot qHTS (AID 504865);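 note: rhodamine fluorescence freed from ubiquitin-rhodamine substrate followed over time; top concentration of the series differs between compounds; % is set by controls: 0 for no effect and ±100 for the full control effect; nearly all actives have a fitted effect of over 35% in size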
Ubiquitin carboxyl-terminal hydrolase 1 (Homo sapiens), sequence (O94782 whole entry, looked up): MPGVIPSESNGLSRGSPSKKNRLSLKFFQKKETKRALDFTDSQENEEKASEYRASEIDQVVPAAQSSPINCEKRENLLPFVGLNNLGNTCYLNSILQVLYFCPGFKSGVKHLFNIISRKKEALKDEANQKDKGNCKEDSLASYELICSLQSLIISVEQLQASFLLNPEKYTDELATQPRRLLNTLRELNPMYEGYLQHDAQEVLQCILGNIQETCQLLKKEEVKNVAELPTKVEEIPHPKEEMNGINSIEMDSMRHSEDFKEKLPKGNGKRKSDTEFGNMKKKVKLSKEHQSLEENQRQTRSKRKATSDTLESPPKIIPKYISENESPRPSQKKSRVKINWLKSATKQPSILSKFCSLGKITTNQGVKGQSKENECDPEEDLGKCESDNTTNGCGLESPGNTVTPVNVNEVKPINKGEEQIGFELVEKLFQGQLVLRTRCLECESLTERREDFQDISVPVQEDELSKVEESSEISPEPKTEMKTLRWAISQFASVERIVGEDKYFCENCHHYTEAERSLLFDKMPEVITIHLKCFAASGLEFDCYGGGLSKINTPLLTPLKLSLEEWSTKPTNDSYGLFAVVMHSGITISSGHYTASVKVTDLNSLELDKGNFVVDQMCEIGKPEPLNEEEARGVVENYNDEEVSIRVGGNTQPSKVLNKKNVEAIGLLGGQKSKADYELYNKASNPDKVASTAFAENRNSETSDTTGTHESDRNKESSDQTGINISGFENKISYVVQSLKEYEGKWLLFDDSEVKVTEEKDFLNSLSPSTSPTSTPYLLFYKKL
Outline: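 Enzyme-free wells gave the negative control, while test wells held 1nM USP1/UAF1 preincubated with compound for 15 min at room temperature. Ub-Rho at 150nM final started the reaction, and fluorescence at 480/540 nm was recorded kinetically.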

[20] = biological target: Luciferin 4-monooxygenase (Photinus pyralis) (UniProt P08659); experiment: Biochemical firefly luciferase enzyme assay for NPC (AID 624030);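 note: purified P. pyralis luciferase at 10 nM with luciferin and ATP substrate; 0% = DMSO and -100% = full luciferase inhibition by PTC124 control; nearly all actives have a fitted effect of over 70% in size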
Luciferin 4-monooxygenase (Photinus pyralis), sequence (P08659 whole entry, looked up): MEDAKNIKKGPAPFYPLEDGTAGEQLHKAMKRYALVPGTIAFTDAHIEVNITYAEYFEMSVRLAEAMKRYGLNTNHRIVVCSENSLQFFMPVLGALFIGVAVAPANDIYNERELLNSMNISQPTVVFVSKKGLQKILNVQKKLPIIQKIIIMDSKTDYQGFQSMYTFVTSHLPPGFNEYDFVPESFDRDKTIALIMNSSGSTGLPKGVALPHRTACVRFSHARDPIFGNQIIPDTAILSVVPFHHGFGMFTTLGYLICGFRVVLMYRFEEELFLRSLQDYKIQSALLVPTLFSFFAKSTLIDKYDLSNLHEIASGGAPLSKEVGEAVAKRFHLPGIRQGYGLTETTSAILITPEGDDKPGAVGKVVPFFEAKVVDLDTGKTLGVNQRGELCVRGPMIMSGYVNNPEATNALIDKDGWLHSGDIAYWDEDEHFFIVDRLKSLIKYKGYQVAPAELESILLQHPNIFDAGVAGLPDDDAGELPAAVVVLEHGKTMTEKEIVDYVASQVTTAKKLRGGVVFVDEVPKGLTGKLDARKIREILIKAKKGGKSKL
Outline: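 Direct inhibition of firefly luciferase enzyme (10 nM final, 50 mM Tris Acetate) assessed by luminescence within 5 minutes. Percent activity scaled between DMSO and PTC124 positive control, with concentration-effect curves classified by fit quality and response.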

[21] = S16 Schwann cell viability assay (CellTiter-Glo assay) (AID 624031);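 note: cellular ATP luminescence as a viability measure; plate controls were DMSO-treated cells for no effect and cell-free wells for full effect; nearly all actives have a fitted effect of over 70% in size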
Outline: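 Native S16 Schwann cells (rat), serum-containing medium, overnight attachment then 24 h drug exposure at 37 °C/5% CO2. CellTiter-Glo ATP signal; normalized to cell-free and vehicle wells.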

[22] = S16 Schwann cell PMP22 intronic element firefly luciferase assay (AID 624032);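 note: plate controls were DMSO for no effect and PTC124 positive control mean for full effect; nearly all actives have a fitted effect of over 30% in size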
Outline: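 Luciferase reporter of PMP22 intronic-element expression in stably transfected S16 rat Schwann cells, read by ONE-Glo luminescence after 24 h compound exposure at 37 C. Activity scaled between DMSO (0%) and positive-control PTC124; concentration-effect curves quality-classified.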

[23] = S16 Schwann cell PMP22 intronic element beta-lactamase assay (AID 624044; calls by dose curve;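 note: 0% = DMSO and -100% = potassium clavulanate positive control; nearly all actives have a fitted effect of over 15% in size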); settings: S16 rat Schwann cells, PMP22 element beta-lactamase FRET, 24 h; ratio activity, negative = inhibition: at 38.3 µM (top of the series) unless noted
Outline: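 Rat S16 Schwann cells with beta-Lac driven by a PMP22 intronic element, compound-treated 24 h at 37 °C. LiveBLAzer FRET B/G read: 460 nm normalized to potassium clavulanate vs DMSO; 535 nm FRET as viability; concentration-effect curves classified.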

[24] = qHTS profiling for inhibitors of Plasmodium falciparum proliferation (AID 504749);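 note: 0% = DMSO vehicle and full inhibition = artemisinin control; nearly all actives have a fitted effect of over 60% in size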; settings: P. falciparum in erythrocytes, SYBR Green DNA, 72 h, at 28.7 µM (top of the series)
Outline: (§1)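 Three-day growth assay of blood-stage parasites in erythrocytes (0.3% parasitemia, 2.5% hematocrit) at 37 C, 5% CO2, quantified by SYBR Green DNA staining after overnight detergent lysis.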

[25] = tested on: 3D7; experiment: as above; settings: P. falciparum in erythrocytes, SYBR Green DNA, 72 h; series mostly up to 28.7 µM
Outline: as §1

[26] = tested on: 7G8; experiment: as above; settings: P. falciparum in erythrocytes, SYBR Green DNA, 72 h; series mostly up to 12.8 µM
Outline: as §1

[27] = tested on: AA1029; experiment: as above; settings: P. falciparum in erythrocytes, SYBR Green DNA, 72 h; series mostly up to 28.7 µM
Outline: as §1

[28] = tested on: AS120; experiment: as above; settings: P. falciparum in erythrocytes, SYBR Green DNA, 72 h; series mostly up to 28.7 µM
Outline: as §1

[29] = tested on: ATS189; experiment: as above; settings: P. falciparum in erythrocytes, SYBR Green DNA, 72 h; series mostly up to 28.7 µM
Outline: as §1

[30] = tested on: ATS95; experiment: as above; settings: P. falciparum in erythrocytes, SYBR Green DNA, 72 h; series mostly up to 28.7 µM
Outline: as §1

[31] = tested on: C2A; experiment: as above; settings: P. falciparum in erythrocytes, SYBR Green DNA, 72 h; series mostly up to 28.7 µM
Outline: as §1

[32] = tested on: CP185; experiment: as above; settings: P. falciparum in erythrocytes, SYBR Green DNA, 72 h; series mostly up to 28.7 µM
Outline: as §1

[33] = tested on: CP191; experiment: as above; settings: P. falciparum in erythrocytes, SYBR Green DNA, 72 h; series mostly up to 28.7 µM
Outline: as §1

[34] = tested on: CP192; experiment: as above; settings: P. falciparum in erythrocytes, SYBR Green DNA, 72 h; series mostly up to 28.7 µM
Outline: as §1

[35] = tested on: CP194; experiment: as above; settings: P. falciparum in erythrocytes, SYBR Green DNA, 72 h; series mostly up to 28.7 µM
Outline: as §1

[36] = tested on: CP201; experiment: as above; settings: P. falciparum in erythrocytes, SYBR Green DNA, 72 h; series mostly up to 28.7 µM
Outline: as §1

[37] = tested on: CP203; experiment: as above; settings: P. falciparum in erythrocytes, SYBR Green DNA, 72 h; series mostly up to 28.7 µM
Outline: as §1

[38] = tested on: CP211; experiment: as above; settings: P. falciparum in erythrocytes, SYBR Green DNA, 72 h; series mostly up to 28.7 µM
Outline: as §1

[39] = tested on: CP215; experiment: as above; settings: P. falciparum in erythrocytes, SYBR Green DNA, 72 h; series mostly up to 28.7 µM
Outline: as §1

[40] = tested on: CP217; experiment: as above; settings: P. falciparum in erythrocytes, SYBR Green DNA, 72 h; series mostly up to 28.7 µM
Outline: as §1

C[C@]12CC[C@H](OS(=O)(=O)O)CC1=CCC1C2CC[C@]2(C)C(=O)CC[C@@H]12 (stereo partly specified)
inactive: Potency [1] | outcome [2] | Potency [3] | Potency [4] | Potency [5] | Potency [6] | Potency [7] | Potency [8] | Potency [9] | Potency [10] | Potency [11] | Potency [12] | Potency [13] | Potency [14] | outcome [15] | Potency [16] | activation [17] 0.688% | outcome [18] | Potency [19] | Potency [20] | Potency [21] | Potency [22] | Potency [23] | activity, negative = inhibition ([24]; parasite line A) -6.88% | activity, negative = inhibition ([24]; parasite line B) 5.59% | Potency [25] | Potency [26] | Potency [27] | Potency [28] | Potency [29] | Potency [30] | Potency [31] | Potency [32] | Potency [33] | Potency [34] | Potency [35] | Potency [36] | Potency [37] | Potency [38] | Potency [39] | Potency [40]
